Source: PubChem BioAssay (Tox21)
Results filed as inconclusive are left out. The source made the active and inactive calls. Unless noted, calls come from the whole dose curve.

Columns and labels:
[1] = Nuclear factor erythroid 2-related factor 2/antioxidant responsive element (Nrf2/ARE) small molecule agonists: qHTS cell viability counter screen in human keratinocytes (AID 1919968; active = well fitted curve in the direction sought with a large enough effect in the repeat runs; an effect the other way counts as inactive or inconclusive; note: nearly all actives have a fitted effect of over 55% in size)
Procedure, shortened: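 Cytotoxicity was multiplexed with the Nrf2/ARE luciferase assay in the same wells. Stably transfected HaCaT keratinocytes were treated with test compounds for 23 h at 37 C. Cell viability was then measured by CellTiter-Fluor fluorescence.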

[2] = Nuclear factor erythroid 2-related factor 2/antioxidant responsive element (Nrf2/ARE) small molecule agonists: luciferase reporter gene qHTS assay in human keratinocytes (AID 1919969); note: nearly all actives have a fitted effect of over 35% in size
[3] = molecular target: Gonadotropin-releasing hormone receptor (Homo sapiens) (UniProt P30968); experiment: Human gonadotropin-releasing hormone receptor (GnRHR) small molecule agonists, calcium flux assay in GnRHR-HEK293 cells (AID 1920063); note: nearly all actives have a fitted effect of over 35% in size
Chain of Gonadotropin-releasing hormone receptor (Homo sapiens) (P30968 whole entry, looked up): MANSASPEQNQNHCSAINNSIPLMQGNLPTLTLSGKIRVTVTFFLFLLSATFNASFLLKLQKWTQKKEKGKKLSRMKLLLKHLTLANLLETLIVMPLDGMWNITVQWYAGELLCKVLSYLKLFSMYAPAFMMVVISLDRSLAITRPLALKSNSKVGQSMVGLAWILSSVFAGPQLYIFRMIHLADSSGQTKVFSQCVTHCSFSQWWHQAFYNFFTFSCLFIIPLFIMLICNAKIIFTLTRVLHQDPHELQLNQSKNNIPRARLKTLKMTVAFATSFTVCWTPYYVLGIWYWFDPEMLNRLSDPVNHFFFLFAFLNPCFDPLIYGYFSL
Procedure, shortened: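 Agonist activity was measured as intracellular calcium flux in HEK293 cells engineered to stably express human GnRHR. After dye loading for 1 hour at 37 C, compounds in DMSO were added and fluorescence was followed for 3 minutes.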

[4] = molecular target: KiSS-1 receptor (Homo sapiens) (UniProt Q969F8); experiment: Human kisspeptin (KISS1R) small molecule agonists, calcium flux assay in KISS1R-HEK293 cells (AID 1920064; active = well fitted curve in the direction sought with a large enough effect in the repeat runs; an effect the other way counts as inactive or inconclusive)
Chain of KiSS-1 receptor (Homo sapiens) (Q969F8 whole entry, looked up): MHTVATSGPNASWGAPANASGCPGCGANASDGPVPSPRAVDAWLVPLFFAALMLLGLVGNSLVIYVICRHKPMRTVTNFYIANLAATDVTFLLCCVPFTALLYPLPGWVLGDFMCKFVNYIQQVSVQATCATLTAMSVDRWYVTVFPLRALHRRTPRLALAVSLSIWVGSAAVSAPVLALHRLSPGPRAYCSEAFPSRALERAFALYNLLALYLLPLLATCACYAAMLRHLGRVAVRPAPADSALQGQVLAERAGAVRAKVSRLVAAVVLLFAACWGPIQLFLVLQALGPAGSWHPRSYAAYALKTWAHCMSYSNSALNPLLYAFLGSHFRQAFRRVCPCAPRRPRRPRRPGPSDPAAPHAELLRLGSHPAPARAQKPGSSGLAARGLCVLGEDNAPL
Procedure, shortened: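 Agonist activity is monitored as intracellular calcium rise in engineered HEK293 cells carrying human KISS1R. Cells are dye-loaded for 1 h at 37 C before compound addition, and fluorescence is recorded for 3 min.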

[5] = G protein-coupled receptor (GPCR) small molecule agonists, calcium flux assay: HEK293 wild type cell line counter screen (AID 1920065)
Procedure, shortened: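 Seed cells, incubate 18 h (37 C, 5% CO2); add calcium dye, 1 h at 37 C; pin-transfer compounds, ATP control or DMSO; read fluorescence 480/540 nm each second for 3 min.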

[6] = p53 small molecule agonists, cell-based qHTS assay with human liver microsomes (AID 1963577)
Procedure, shortened: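 Cells carrying a p53-responsive bla reporter were rested 5 h (37 C, 5% CO2) before compound transfer. Human liver microsomes plus NADPH, 0.5 mg/mL final apiece, supplied metabolism during the 16 h 37 C exposure.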

[7] = p53 small molecule agonists, cell-based qHTS assay with rat liver microsomes (AID 1963578)
Procedure, shortened: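 Fluorescence from a beta-lactamase reporter under a p53 response element was measured after cells had been incubated 16 h at 37 C with test compound and rat liver microsomes plus NADPH (0.5 mg/mL final each).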

[8] = p53 small molecule agonists, cell-based qHTS assay with human liver microsomes: qHTS cell viability counter screen (AID 1963579); note: nearly all actives have a fitted effect of over 45% in size
Procedure, shortened: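 Seed p53RE-bla cells at 4,000 per well; incubate 5 h at 37 C; add compound, human liver microsomes and NADPH; incubate 16 h at 37 C; add CellTiter-Glo; after 30 min at room temperature, read luminescence.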

[9] = p53 small molecule agonists, cell-based qHTS assay with rat liver microsomes: qHTS cell viability counter screen (AID 1963580); note: nearly all actives have a fitted effect of over 45% in size
Procedure, shortened: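 Rat liver microsome (0.5 mg/mL final) and NADPH (0.5 mg/mL final) co-incubation with compounds for 16 h at 37 C on HCT-116 p53RE-bla cells; cytotoxicity taken from intracellular ATP luminescence.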

[10] = p53 small molecule agonists, cell-based qHTS assay: qHTS cell viability counter screen (AID 1963581); note: nearly all actives have a fitted effect of over 45% in size
Procedure, shortened: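 Viability was counter-screened in parallel with the p53 agonist reporter by measuring intracellular ATP luminescence in the same HCT-116 p53RE-bla wells after 16 h compound treatment at 37 C.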

[11] = p53 small molecule agonists, cell-based qHTS assay (AID 1963582; active = well fitted activation curve with a large enough effect in the signal ratio in the repeat runs, not every such curve was filed as active; the % refers to the signal ratio)
Procedure, shortened: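 Cells carrying a p53-responsive bla reporter are treated with test compounds for 16 h at 37 C; beta-lactamase activity is then detected with LiveBLAzer B/G FRET substrate after 2 h at room temperature.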

[12] = molecular target: 5-hydroxytryptamine receptor 2A (Homo sapiens) (UniProt P28223); experiment: 5-hydroxytryptamine receptor 2A (HTR2A) small molecule antagonists, cell-based qHTS assay (AID 1963586); note: nearly all actives have a fitted effect of over 45% in size
Chain of 5-hydroxytryptamine receptor 2A (Homo sapiens) (P28223 whole entry, looked up): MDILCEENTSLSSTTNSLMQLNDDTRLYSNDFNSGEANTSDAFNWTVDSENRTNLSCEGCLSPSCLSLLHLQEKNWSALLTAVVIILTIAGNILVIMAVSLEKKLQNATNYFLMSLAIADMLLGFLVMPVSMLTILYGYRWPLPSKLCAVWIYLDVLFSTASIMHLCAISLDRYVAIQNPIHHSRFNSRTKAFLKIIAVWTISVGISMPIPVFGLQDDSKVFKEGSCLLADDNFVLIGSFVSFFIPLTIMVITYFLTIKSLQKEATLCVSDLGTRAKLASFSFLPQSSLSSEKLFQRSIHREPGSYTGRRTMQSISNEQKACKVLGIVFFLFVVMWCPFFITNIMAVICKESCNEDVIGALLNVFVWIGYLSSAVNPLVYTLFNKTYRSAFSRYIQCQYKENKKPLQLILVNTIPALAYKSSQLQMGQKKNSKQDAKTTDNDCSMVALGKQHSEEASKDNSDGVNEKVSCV
Procedure, shortened: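 CHO cells stably expressing human HTR2A were plated for 18 h at 37 C, then loaded with calcium dye for 1 h. Compounds were preincubated 5 min at room temperature before DOI (4 nM solution) was added. Kinetic fluorescence was read for 3 min.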

[13] = molecular target: 5-hydroxytryptamine receptor 2A (Homo sapiens) (UniProt P28223); experiment: 5-hydroxytryptamine receptor 2A (HTR2A) small molecule agonists, cell-based qHTS assay (AID 1963587); note: nearly all actives have a fitted effect of over 30% in size
Procedure, shortened: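 Kinetic calcium-flux fluorescence (2 min, 1 sec intervals) after compound addition in agonist mode. HTR2A-CHO cells were cultured 18 h, then dye-loaded 1 h at 37 C.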

[14] = molecular target: Muscarinic acetylcholine receptor M1 (Homo sapiens) (UniProt P11229); experiment: Cholinergic receptor muscarinic 1 (CHRM1) small molecule antagonists, cell-based qHTS assay (AID 1963588); note: nearly all actives have a fitted effect of over 40% in size
Chain of Muscarinic acetylcholine receptor M1 (Homo sapiens) (P11229 whole entry, looked up): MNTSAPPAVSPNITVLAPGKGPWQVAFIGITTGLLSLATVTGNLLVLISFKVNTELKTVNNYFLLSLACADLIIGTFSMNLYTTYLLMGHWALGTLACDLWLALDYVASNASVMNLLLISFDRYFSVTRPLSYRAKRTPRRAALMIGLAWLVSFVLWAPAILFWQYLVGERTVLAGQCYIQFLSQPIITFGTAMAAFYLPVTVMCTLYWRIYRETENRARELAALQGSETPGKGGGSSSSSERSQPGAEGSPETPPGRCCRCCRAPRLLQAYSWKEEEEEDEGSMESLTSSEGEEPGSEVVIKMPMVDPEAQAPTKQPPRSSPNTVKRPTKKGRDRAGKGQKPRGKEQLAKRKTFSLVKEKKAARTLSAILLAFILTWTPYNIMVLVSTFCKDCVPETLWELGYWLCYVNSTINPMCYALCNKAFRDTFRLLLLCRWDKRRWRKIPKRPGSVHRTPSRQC
Procedure, shortened: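 Compounds were tested at 15 concentrations in three independent runs. Dye-loaded CHRM1-CHO cells were exposed 5 min at room temperature before stimulation by acetylcholine added at 50nM. Intracellular calcium was read kinetically on FDSS for 3 min.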

[15] = molecular target: Muscarinic acetylcholine receptor M1 (Homo sapiens) (UniProt P11229); experiment: Cholinergic receptor muscarinic 1 (CHRM1) small molecule agonists, cell-based qHTS assay (AID 1963589); note: nearly all actives have a fitted effect of over 35% in size
Procedure, shortened: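 Cells were plated and incubated 18 h at 37 C/5% CO2, loaded with calcium dye for 1 h at 37 C, then treated with compounds in DMSO. Fluorescence was recorded kinetically at 1 sec intervals.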

[16] = cAMP Responsive Elements (CRE) small molecule agonists, cell-based qHTS assay (AID 1963590)
Procedure, shortened: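 Cells carrying a CRE-driven beta-lactamase reporter (HEK 293T) are seeded, incubated overnight (18 h), and treated with test compounds for 3 h at 37 C; reporter activity is then detected with a FRET substrate after 2 h at room temperature.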

[17] = cAMP Responsive Elements (CRE) small molecule antagonists, cell-based qHTS assay (AID 1963591; active = well fitted inhibition curve with a large enough effect in the signal ratio in the repeat runs, not every such curve was filed as active; the % refers to the signal ratio)
Procedure, shortened: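 Cells (CRE-bla HEK 293T, DMEM with 10% dialyzed FBS and 25 mM HEPES) are seeded and incubated 18 h. Compounds are added with NKH477 agonist at 0.25 uM final for 3 h, then FRET substrate for 2 h.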

[18] = molecular target: Beta-2 adrenergic receptor (Homo sapiens) (UniProt P07550); experiment: Adrenergic beta2 receptor (ADRB2) small molecule antagonists, cell-based qHTS assay (AID 1963592); note: series mostly up to about 92 µM; nearly all actives have a fitted effect of over 50% in size
Chain of Beta-2 adrenergic receptor (Homo sapiens) (P07550 whole entry, looked up): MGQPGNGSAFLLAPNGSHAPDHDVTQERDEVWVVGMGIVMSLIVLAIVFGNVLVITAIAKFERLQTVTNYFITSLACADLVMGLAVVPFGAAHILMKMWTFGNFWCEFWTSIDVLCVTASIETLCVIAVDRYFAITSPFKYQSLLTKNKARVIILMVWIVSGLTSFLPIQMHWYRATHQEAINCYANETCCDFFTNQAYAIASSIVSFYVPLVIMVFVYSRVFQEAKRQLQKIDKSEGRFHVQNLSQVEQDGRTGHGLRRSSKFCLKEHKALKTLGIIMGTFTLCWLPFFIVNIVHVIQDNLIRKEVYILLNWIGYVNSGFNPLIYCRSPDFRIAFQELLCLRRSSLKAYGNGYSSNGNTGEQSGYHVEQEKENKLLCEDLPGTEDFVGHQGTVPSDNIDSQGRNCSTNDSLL
Procedure, shortened: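 Assay format: CHO-ADRB2 cells, 18-20hr seeding at 37C/5% CO2, then compound plus 1nM isoproterenol agonist mix for 0.5hr RT. Homogeneous time-resolved fluorescence cAMP detection after 1hr, expressed as 665/615 nm ratio.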

[19] = molecular target: D(2) dopamine receptor (Homo sapiens) (UniProt P14416); experiment: Dopamine D2 receptor (DRD2) small molecule agonists, cell-based qHTS assay (AID 1963594); note: nearly all actives have a fitted effect of over 35% in size
Chain of D(2) dopamine receptor (Homo sapiens) (P14416 whole entry, looked up): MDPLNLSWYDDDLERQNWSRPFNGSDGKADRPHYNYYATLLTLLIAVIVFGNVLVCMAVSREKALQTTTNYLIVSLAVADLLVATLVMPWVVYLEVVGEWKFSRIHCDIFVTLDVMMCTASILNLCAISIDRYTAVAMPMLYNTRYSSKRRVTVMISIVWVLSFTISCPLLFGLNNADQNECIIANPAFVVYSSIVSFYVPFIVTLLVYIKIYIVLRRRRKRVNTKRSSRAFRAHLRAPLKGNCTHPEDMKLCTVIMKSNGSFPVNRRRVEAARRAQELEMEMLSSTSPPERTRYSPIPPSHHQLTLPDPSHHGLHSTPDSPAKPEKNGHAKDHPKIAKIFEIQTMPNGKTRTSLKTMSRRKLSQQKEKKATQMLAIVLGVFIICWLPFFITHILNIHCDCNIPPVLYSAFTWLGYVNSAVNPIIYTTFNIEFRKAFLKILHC
Procedure, shortened: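 cAMP accumulation in DRD2-HEK293 cells measured by HTRF after 1 h detection; compounds added 10 min before NKH477 (200nM […]) forskolin-analogue stimulation, 30 min at room temperature, with Ro20-1724 present at 0.1 mM final.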

[20] = molecular target: D(2) dopamine receptor (Homo sapiens) (UniProt P14416); experiment: Dopamine D2 receptor (DRD2) small molecule antagonists, cell-based qHTS assay (AID 1963595; active = well fitted inhibition curve with a large enough effect in the signal ratio in the repeat runs, with a control signal flat; the % refers to the signal ratio)
Procedure, shortened: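 Readout: HTRF cAMP, cAMP-d2 competing with cellular cAMP for anti-cAMP cryptate, read after 1 h. Cells: DRD2-HEK293. Conditions: 0.1 mM Ro20-1724, 12 nM quinpirole, 200 nM NKH477, 30 min RT.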

Measured: Potency

CCO[Si](CCCN=C=O)(OCC)OCC
inactive: all assays above

CC/C=C/CCO
inactive: all assays above

COCC(C)OC(C)=O (stereo not given)
inactive: all assays above

O=[N+]([O-])c1ccc(CCO)cc1
inactive: all assays above

O=Cc1ccc([N+](=O)[O-])cc1
inactive: all assays above

CCCC[O][Al]([O]CCCC)[O]CCCC
inactive: all assays above

C=C(C)C(=O)OC(C)C
inactive: all assays above
